# Unmarked numbers belong to inactive results.
# Legend:
# Assay in all cases: log2 ratio of Biotin-Ahx-Ub-VS probe labelling (fragment/DMSO); higher = less target engagement (more negative = stronger competition), active = hit call of the paper (q ≤ 0.05, log2 ratio ≤ -1)
# Details in all cases: compound concentration: 200 uM; treatment time: 3 h
# OTUD6B = target: T1, OTUD6B (UniProt Q8N6M0)
# T1 sequence (whole entry): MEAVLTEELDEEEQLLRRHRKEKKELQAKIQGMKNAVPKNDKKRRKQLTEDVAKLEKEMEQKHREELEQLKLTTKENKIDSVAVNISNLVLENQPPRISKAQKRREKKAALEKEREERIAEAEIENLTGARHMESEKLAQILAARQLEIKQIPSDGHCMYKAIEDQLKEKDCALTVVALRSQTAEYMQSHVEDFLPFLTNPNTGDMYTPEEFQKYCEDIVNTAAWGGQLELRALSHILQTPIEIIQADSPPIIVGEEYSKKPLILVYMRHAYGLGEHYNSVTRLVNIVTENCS
# Method in brief: (§1)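 HEK293T lysate (495 µg per sample, in Tris/CHAPS/IGEPAL buffer with protease inhibitors) was treated in triplicate with fragment at 200 µM or with DMSO for 3 h. It was then treated with Biotin-Ahx-Ub-VS (0.5 µM final) for 1 h. Labelled DUBs were NeutrAvidin-enriched, digested with LysC and trypsin, and run by diaPASEF LC-MS/MS. Spectronaut label-free quantities were global-median-normalised. Values are average log2 ratios fragment/DMSO by unpaired t-test, using proteins with ≥2 unique peptides.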
# OTUD7B = target: T2, OTUD7B (UniProt Q6GQQ9)
# T2 sequence (whole entry): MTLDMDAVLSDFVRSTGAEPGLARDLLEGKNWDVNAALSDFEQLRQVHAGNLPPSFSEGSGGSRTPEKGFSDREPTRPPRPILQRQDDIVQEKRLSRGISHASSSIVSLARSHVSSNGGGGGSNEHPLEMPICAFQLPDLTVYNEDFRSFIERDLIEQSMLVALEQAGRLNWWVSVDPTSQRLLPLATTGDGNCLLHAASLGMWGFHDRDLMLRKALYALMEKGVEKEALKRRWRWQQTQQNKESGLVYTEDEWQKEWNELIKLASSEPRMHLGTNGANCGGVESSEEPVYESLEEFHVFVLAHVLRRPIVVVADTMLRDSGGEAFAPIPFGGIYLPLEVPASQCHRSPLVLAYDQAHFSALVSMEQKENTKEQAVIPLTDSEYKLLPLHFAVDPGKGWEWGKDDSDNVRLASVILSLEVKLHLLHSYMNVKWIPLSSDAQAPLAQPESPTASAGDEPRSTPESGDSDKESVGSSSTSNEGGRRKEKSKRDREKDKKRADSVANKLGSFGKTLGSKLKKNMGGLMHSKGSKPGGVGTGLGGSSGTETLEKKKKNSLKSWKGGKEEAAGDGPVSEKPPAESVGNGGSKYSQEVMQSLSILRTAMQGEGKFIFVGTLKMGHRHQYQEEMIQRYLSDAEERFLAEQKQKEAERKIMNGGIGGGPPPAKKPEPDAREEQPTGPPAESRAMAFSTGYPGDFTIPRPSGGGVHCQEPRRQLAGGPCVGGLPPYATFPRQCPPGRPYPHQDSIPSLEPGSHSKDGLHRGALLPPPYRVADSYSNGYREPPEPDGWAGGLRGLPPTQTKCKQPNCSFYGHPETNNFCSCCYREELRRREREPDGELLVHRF
# Method in brief: as §1
# PRPF8 = PRPF8 (UniProt Q6P2Q9)
# Method in brief: as §1
# PSMD7 = target: T3, PSMD7 (UniProt P51665)
# T3 sequence (whole entry): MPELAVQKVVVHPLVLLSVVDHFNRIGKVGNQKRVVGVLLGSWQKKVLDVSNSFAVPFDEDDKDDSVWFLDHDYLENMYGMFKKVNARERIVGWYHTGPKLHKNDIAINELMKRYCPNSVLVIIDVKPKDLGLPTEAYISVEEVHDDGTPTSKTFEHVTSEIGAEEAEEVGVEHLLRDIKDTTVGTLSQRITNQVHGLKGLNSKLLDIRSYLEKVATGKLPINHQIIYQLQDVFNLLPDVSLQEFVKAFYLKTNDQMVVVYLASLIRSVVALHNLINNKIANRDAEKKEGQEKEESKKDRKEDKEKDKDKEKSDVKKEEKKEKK
# Method in brief: as §1
# UCHL1 = UCHL1 (UniProt P09936)
# Sequence of UCHL1 (P09936 whole entry, looked up): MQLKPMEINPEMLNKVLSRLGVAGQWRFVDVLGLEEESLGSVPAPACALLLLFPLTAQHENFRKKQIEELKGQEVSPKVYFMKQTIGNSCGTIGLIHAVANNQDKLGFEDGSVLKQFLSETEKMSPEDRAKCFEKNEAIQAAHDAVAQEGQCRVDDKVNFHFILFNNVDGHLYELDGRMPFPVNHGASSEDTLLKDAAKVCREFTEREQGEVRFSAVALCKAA
# Method in brief: as §1
# UCHL3 = target: T4, UCHL3 (UniProt P15374)
# T4 sequence (whole entry): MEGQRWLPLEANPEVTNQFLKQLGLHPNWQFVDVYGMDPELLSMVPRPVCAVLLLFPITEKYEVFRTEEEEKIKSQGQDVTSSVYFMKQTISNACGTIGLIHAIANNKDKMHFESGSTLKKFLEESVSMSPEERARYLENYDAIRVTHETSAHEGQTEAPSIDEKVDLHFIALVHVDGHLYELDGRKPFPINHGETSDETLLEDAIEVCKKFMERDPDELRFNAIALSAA
# Method in brief: as §1
# UCHL5 = target: T5, UCHL5 (UniProt Q9Y5K5)
# T5 sequence (whole entry): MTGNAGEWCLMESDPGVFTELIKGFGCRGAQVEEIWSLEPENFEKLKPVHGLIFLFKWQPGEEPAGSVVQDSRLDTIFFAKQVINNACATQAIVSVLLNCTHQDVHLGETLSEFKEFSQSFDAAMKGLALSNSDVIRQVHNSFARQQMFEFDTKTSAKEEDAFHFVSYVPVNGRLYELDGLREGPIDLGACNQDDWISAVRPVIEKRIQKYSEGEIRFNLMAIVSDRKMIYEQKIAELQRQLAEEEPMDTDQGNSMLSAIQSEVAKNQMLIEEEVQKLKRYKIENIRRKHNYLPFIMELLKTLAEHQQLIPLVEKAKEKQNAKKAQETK
# Method in brief: as §1
# USP10 = USP10 (UniProt Q14694)
# Sequence of USP10 (Q14694 whole entry): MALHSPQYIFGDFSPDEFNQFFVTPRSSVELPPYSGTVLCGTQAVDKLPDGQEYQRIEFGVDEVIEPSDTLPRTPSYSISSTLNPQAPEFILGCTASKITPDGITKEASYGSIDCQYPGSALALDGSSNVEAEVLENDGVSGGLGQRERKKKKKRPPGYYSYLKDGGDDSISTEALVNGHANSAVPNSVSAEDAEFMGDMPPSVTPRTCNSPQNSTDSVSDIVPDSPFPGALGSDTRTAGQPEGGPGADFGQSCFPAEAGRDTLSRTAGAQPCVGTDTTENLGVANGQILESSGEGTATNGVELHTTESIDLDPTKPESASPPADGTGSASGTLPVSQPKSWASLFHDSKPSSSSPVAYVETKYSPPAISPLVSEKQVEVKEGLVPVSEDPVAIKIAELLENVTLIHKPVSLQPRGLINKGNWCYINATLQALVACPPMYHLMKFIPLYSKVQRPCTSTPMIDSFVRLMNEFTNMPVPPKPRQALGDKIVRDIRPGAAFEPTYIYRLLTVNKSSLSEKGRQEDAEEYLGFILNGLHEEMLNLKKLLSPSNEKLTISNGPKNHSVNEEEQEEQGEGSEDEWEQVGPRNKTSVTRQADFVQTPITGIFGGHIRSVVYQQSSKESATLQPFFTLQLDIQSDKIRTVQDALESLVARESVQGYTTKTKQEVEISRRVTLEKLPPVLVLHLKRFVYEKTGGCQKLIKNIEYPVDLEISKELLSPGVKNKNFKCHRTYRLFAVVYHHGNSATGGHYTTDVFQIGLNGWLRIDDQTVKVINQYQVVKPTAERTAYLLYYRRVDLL
# Method in brief: as §1
# USP15 = target: T6, USP15 (UniProt Q9Y4E8)
# T6 sequence (whole entry): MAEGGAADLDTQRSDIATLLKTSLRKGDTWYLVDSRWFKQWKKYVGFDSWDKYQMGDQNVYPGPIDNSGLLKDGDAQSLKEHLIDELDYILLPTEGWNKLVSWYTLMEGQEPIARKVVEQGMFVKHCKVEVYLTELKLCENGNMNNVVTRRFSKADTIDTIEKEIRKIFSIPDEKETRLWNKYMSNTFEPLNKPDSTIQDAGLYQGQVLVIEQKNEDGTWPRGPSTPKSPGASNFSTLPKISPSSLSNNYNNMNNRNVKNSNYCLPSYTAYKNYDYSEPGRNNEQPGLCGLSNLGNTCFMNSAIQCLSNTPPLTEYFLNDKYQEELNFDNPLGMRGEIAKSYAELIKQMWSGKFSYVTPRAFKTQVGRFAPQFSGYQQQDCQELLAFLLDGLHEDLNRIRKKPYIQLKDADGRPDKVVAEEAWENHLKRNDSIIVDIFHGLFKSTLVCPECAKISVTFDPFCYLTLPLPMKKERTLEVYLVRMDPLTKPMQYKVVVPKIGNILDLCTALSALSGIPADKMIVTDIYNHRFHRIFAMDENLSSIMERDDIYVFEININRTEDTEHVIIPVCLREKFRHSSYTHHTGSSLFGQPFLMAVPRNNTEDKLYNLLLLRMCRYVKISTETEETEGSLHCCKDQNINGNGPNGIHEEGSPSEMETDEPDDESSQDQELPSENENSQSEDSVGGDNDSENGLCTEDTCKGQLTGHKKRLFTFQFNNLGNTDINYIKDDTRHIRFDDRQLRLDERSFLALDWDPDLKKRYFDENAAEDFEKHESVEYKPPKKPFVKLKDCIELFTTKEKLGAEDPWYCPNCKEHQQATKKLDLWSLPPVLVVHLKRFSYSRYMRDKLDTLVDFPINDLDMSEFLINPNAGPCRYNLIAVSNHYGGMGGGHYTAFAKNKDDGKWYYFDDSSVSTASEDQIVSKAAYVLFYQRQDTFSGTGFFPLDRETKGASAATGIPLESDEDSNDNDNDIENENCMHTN
# Method in brief: as §1
# USP16 = USP16 (UniProt Q9Y5T5)
# Sequence of USP16 (Q9Y5T5 whole entry, looked up): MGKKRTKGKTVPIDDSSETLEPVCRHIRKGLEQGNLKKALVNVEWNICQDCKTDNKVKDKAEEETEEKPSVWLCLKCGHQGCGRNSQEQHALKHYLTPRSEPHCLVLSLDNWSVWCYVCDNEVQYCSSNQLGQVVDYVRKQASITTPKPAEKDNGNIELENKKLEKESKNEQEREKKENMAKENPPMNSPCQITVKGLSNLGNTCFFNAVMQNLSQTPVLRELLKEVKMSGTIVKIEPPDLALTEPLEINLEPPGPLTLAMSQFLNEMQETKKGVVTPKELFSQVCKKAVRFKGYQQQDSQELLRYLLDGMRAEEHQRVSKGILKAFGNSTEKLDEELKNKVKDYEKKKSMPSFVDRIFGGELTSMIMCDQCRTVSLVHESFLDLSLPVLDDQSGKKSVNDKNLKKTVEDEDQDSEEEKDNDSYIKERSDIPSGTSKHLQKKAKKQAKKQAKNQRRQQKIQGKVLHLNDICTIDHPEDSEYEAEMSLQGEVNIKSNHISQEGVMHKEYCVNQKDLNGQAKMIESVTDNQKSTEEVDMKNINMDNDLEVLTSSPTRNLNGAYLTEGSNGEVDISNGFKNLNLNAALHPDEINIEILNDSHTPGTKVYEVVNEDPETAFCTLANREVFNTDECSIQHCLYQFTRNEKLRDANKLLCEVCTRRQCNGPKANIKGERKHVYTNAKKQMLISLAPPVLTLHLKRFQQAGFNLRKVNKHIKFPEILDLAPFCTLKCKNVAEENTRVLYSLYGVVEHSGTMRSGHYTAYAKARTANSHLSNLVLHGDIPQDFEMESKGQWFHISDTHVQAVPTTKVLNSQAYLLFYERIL
# Method in brief: as §1
smiles,measurement,setting,value
O=C(CCl)N1CCC(C(=O)N2CCCCCC2)CC1,log2 ratio of Biotin-Ahx-Ub-VS probe labelling,OTUD6B,0.0239
same,log2 ratio of Biotin-Ahx-Ub-VS probe labelling,OTUD7B,-0.19
same,log2 ratio of Biotin-Ahx-Ub-VS probe labelling,PRPF8,0.0601
same,log2 ratio of Biotin-Ahx-Ub-VS probe labelling,PSMD7,-0.0463
same,log2 ratio of Biotin-Ahx-Ub-VS probe labelling,UCHL1,-1.19 (active)
same,log2 ratio of Biotin-Ahx-Ub-VS probe labelling,UCHL3,0.241
same,log2 ratio of Biotin-Ahx-Ub-VS probe labelling,UCHL5,-0.191
same,log2 ratio of Biotin-Ahx-Ub-VS probe labelling,USP10,-0.0405
same,log2 ratio of Biotin-Ahx-Ub-VS probe labelling,USP15,-0.115
same,log2 ratio of Biotin-Ahx-Ub-VS probe labelling,USP16,-0.164

# Reference: the supplement of paper PMC11732987, “Enantioselective OTUD7B fragment discovery through chemoproteomics screening and high-throughput optimisation” (Communications Chemistry, 2025)
